# Screens: PubChem, National Center for Advancing Translational Sciences (NCATS)
# IL1B secr inh = inhibitors of inflammasome signaling (IL-1 beta secretion). AID 743279. hit rate 4.7% among 360,000. THP-1 LPS/ATP IL-1B secretion, AlphaLISA, 16 h; active compounds read low. activity change, % at 57.5 µM; in the data active means activity change below about -50%; inconclusive means mostly about -30% to -49%
#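 Secreted IL-1B measured by AlphaLISA bead assay after 16 h compound exposure of THP-1 cells; compounds (final up to 57.5 uM) added 1 h before LPS (250 ng/mL) and ATP (1.25 mM) stimulation; lower signal means less secretion.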
# HT1080-NT tox = kills 2HG-producing HT-1080-NT fibrosarcoma cells; HT-1080-NT fibrosarcoma viability, CellTiter-Glo ATP luminescence, 48 h; Potency, µM (titrated, usually from 46.1 µM), for the others: top-dose activity, negative = less viability, actives largely listed as cytotoxic; hit rate 1.6% among 360,000; AID 686970;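 further: NT is the 2HG producing partner of a matched IDH1 knockdown line; potency means the concentration at half of the fitted maximal effect; 0% = DMSO-treated cells and -100% = media-only wells without cells; nearly all actives have a fitted effect of over 55% in size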
#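 Viability by CellTiter-Glo luminescence after 48 h compound exposure at 37C of HT-1080-NT cells (750/well, RPMI, 5% FBS). % activity scaled between DMSO wells and medium-only wells, then curve-fitted and categorized by curve class.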
# HT1080 IDH1KD tx = toxicity to HT-1080 IDH1 knockdown cells (counter line) | hit rate 2% among 360,000 | Potency, µM (top dose mostly 46.1 µM), inactives show top-dose activity, negative = toxicity, most hits filed as cytotoxic | HT-1080 IDH1 knockdown viability, ATP luminescence, 48 h;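 further: potency means the concentration at half of the fitted maximal effect; 0% = DMSO wells and -100% = cell-free medium wells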
#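 % activity derives from luminescence (CellTiter-Glo), normalised to DMSO and no-cell wells. HT-1080-IDH1KD cells, 750/well, had 48 h compound exposure at 37 °C.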
# TDP1 cell noCPT = qHTS for Inhibitors of human tyrosyl-DNA phosphodiesterase 1 (TDP1): qHTS in cells in absence of CPT | DT40 Tdp1-/- hTDP1 cells, no CPT, ATP luminescence, 48 h | Potency, µM (series often up to 46.2 µM), for inactives: at the highest dose activity change, negative = growth inhibition, hits mostly inhibitors | hit rate 15% among 420,000 | AID 686978, 2013; further: potency means the concentration at half of the fitted maximal effect; nearly all actives have a fitted effect of over 55% in size
#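 Compound effects on proliferation are scored in DT40 Tdp1-/-;hTDP1 cells in the absence of CPT. ATP levels (CellTiter-Glo luminescence) are recorded after a ≥48 hr, 37 °C incubation.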
# uPA generation = blocks generation of uPA at the cell surface; cell surface uPA generation assay, qHTS; Potency, µM (highest dose often 38.3 µM), without a hit: top-dose activity change, negative = inhibition, usual class: inhibitors; hit rate 0.31% among 330,000; active means well fitted inhibition curve with a large enough effect; inconclusive means small, poorly fitted or top-dose-only effect; inactive means no such curve, though single readings can be large or run the other way; tested in mouse RAW 264.7 cells; further: potency means the concentration at half of the fitted maximal effect; nearly all actives have a fitted effect of over 55% in size
# TDP1 cell CPT = growth inhibition of DT40 Tdp1-/-;hTDP1 cells with camptothecin (screen for TDP1 inhibitors). chicken DT40 Tdp1-/-;hTDP1 cells + 20 nM CPT, ATP luminescence, 48 h. Potency, µM (series often up to 46.2 µM), inactives show top-dose activity change, negative = growth inhibition, usual class: inhibitors. hit rate 12% among 420,000. AID 686979; further: potency means the concentration at half of the fitted maximal effect; nearly all actives have a fitted effect of over 55% in size
#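 Chicken DT40 Tdp1-/- cells complemented with human TDP1, 400 cells/well, exposed to compounds plus 20 nM camptothecin for at least 48 h at 37 C; viability read as ATP content by CellTiter-Glo luminescence.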
# * hit, by the source's call; ? = inconclusive; / = not tested or not shown. A selection: hits, their analogues and other compounds. The true share with any hit is near 19%. Unless noted, the call rests on the fitted dose curve; in most records, active means well fitted curve in the direction sought with a large enough effect; inconclusive means small, poorly fitted or top-dose-only effect, or another doubt; inactive means no such curve, though single readings can be large; an effect the other way counts as inactive or inconclusive. Unless noted, on the % scale 0 is the no-effect control and ±100 the full control effect.
SMILES,IL1B secr inh,HT1080-NT tox,HT1080 IDH1KD tx,TDP1 cell noCPT,uPA generation,TDP1 cell CPT
O=C(NC1CCCCCCC1)c1cc(COc2ccc3ncccc3c2)on1,?,-15.1%,-19.8%,4.61µM*,-3.5%,3.66µM*
O=C(NC1CCCCC1)c1ccc(-c2ccccc2)cc1,-15.9,14.1%,13.1%,-21.2%,-19.0%,-22.9%
COc1ccc(CNc2ncnc3c2c(-c2ccccc2)cn3-c2ccccc2)cc1,/,/,/,20.6µM*,/,?
C=CCOC(=O)C(C#N)c1nc2ccccc2nc1N1CCN(Cc2ccccc2)CC1 (stereo not drawn),-22.8,0.7%,0.2%,23.1µM*,-8.9%,?
Cc1ccc(C)c(S(=O)(=O)N2CCCOC2CNC(=O)C(=O)NCCC2=CCCCC2)c1 (stereo not drawn),0.0,5.7%,3.8%,23.1µM*,-4.7%,?
O=C(c1ccc(Cl)c(S(=O)(=O)N2CCCCC2)c1)N1CCN(c2ccccc2)CC1,-16.7,-24.5%,?,?,-17.0%,23.1µM*
O=C(c1cnccn1)N1CCC2(CC1)CN(Cc1cc(C(F)(F)F)cc(C(F)(F)F)c1)C2,/,/,/,-20.3%,/,3.5%
COc1ccccc1CCNC(=O)c1ccc(-c2nc(CSc3ccc(C)cc3)c(C)o2)cc1,/,/,/,8.2µM*,/,16.4µM*
CSc1nc(C(=O)N2CCc3c(cnc(C)c3CNC(=O)c3ccc4c(c3)OCO4)C2)cs1,/,/,/,0.164µM*,/,0.13µM*
Clc1ccc(C2=CSC3=NCCN23)c(Cl)c1,-51.1*,4.7%,-15.0%,-10.2%,-3.9%,3.6%
Cc1cccc(S(=O)(=O)c2cn(Cc3ccc(F)cc3)c3cc(N4CCCCC4)c(F)cc3c2=O)c1,/,/,/,-5.5%,/,-3.3%
O=C(Nc1ccc2c(c1)OCO2)c1cc(C2CCCN(C(=O)CCCc3ccccc3)C2)on1 (stereo not drawn),0.0,16.4µM*,?,?,/,18.4µM*
CC(=O)N(C(C)=O)N1C(=O)C2C3c4ccccc4C(c4ccccc43)C2C1=O (stereo not drawn),-10.3,20.6µM*,13µM*,?,-5.8%,?
O=C(CCc1ccc(O)c(O)c1)NNC(=S)Nc1ccc(Br)cc1Cl,-4.4,-6.7%,-8.9%,-19.5%,-9.2%,-30.0%
COc1ccc(C)c2sc(N(Cc3cccnc3)C(C)=O)nc12,/,/,/,-44.8%,/,?
Cc1cc(C)c(C#N)c(Nc2cccc(C)c2C)n1,21.0,7.4%,6.6%,-10.0%,-10.2%,0.4%
COc1ccc(Nc2ncc(C(=O)O)c3ccccc23)cc1,25.2,10.0%,8.7%,-4.0%,/,-6.9%
Cc1cc(C)c(NC(=O)CCN2CCCCC2)c(C)c1,/,/,/,0.8%,/,2.1%
CCCn1c(CN2CCN(C(=O)OCC)CC2)nc2cc(NC(=O)CC)ccc21,44.9,7.31µM*,5.8µM*,4.61µM*,-14.5%,3.26µM*
CCOC(=O)c1ccccc1NC(=O)Cn1cnc2c(cnn2C(C)(C)C)c1=O,0.9,10.9%,5.7%,25.9µM*,1.2%,?
COc1cc(OC)cc(C(=O)NCC(=O)OCC(=O)NC2CCCc3ccccc32)c1 (stereo not drawn),7.0,7.2%,6.4%,-18.2%,6.6%,-14.4%
COc1ccc(S(=O)(=O)N(CC(=O)NCCc2ccccc2)c2ccc(Cl)cc2)cc1,/,/,/,-20.3%,/,-26.4%
Cc1ccc(N2CCN(C(=O)c3c(C)oc4ncnc(N5CCCCC5)c34)CC2)c(C)c1,/,/,/,7.31µM*,/,16.4µM*
O=C(N/C(=C/c1ccc(F)cc1)C(=O)N1CCOCC1)c1ccco1,-8.4,8.3%,6.6%,2.3%,/,1.0%
COc1cc(N(C)C)ccc1/C=C1\C=Cc2ccccc21,/,/,/,15.8µM*,/,?
